# Test results from the supplement of paper PMC6555819.
# Tests used:
# Assay in all cases: PBM binding z-score (relative to random genomic background probes); higher = stronger binding; sequences stand for … in GC…GCGATTGACAGCGTAGAATGAAGG
# [1] = tested on: FXR:RXRa (NR concentration 270 nM, RXRa partner concentration 90 nM)
# Procedure, shortened: (§1)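 Antibodies against each partner of ligand-free nuclear receptor dimers (one per run) detected binding on custom Agilent 4×180K protein-binding microarrays after 1 h incubation. The double-stranded probes had 34-nt variable regions carrying direct-repeat seeds, single-nucleotide variants, half-site ablations and random human genomic background sequences. Binding z-scores, from regression-normalized fluorescence, use the random background probes as reference.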
# [2] = tested on: LXRa:RXRa (NR concentration 270 nM, RXRa partner concentration 90 nM)
# Procedure, shortened: as §1
# [3] = tested on: LXRa homodimer (NR concentration 270 nM)
# Procedure, shortened: as §1
# [4] = tested on: LXRb:RXRa (NR concentration 270 nM, RXRa partner concentration 90 nM)
# Procedure, shortened: as §1
# [5] = tested on: LXRb homodimer (NR concentration 270 nM)
# Procedure, shortened: as §1
# [6] = tested on: PPARa:RXRa (NR concentration 270 nM, RXRa partner concentration 90 nM)
# Procedure, shortened: as §1
# [7] = tested on: PPARg:RXRa (NR concentration 180 nM, RXRa partner concentration 90 nM)
# Procedure, shortened: as §1
# [8] = tested on: PPARg:RXRa 270nM:90nM, anti-RXR (NR concentration 270 nM, RXRa partner concentration 90 nM)
# Procedure, shortened: as §1
# [9] = tested on: PPARg:RXRa 30nM:10nM, anti-RXR (NR concentration 30 nM, RXRa partner concentration 10 nM)
# Procedure, shortened: as §1
# [10] = tested on: PPARg:RXRa 90nM:30nM, anti-RXR (NR concentration 90 nM, RXRa partner concentration 30 nM)
# Procedure, shortened: as §1
# [11] = tested on: PPARg:RXRa DBDmut IVT, anti-RXR (DBD mutation: RXRa K156A/R161A, NR concentration 270 nM, RXRa partner concentration 90 nM)
# Procedure, shortened: as §1
# [12] = tested on: PPARg:RXRa IVT, anti-PPARg (NR concentration 270 nM, RXRa partner concentration 90 nM)
# Procedure, shortened: as §1
# [13] = tested on: PPARg DBDmut:RXRa IVT, anti-PPARg (DBD mutation: PPARg1 K132A/R137A, NR concentration 270 nM, RXRa partner concentration 90 nM)
# Procedure, shortened: as §1
# [14] = tested on: PPARg DBDmut IVT, anti-PPARg (DBD mutation: PPARg1 K132A/R137A, NR concentration 270 nM)
# Procedure, shortened: as §1
# [15] = tested on: PPARg homodimer (NR concentration 180 nM)
# Procedure, shortened: as §1
# [16] = tested on: PXR:RXRa (NR concentration 270 nM, RXRa partner concentration 90 nM)
# Procedure, shortened: as §1
# [17] = tested on: PXR homodimer (NR concentration 270 nM)
# Procedure, shortened: as §1
# [18] = tested on: RARa:RXR (NR concentration 270 nM, RXRa partner concentration 90 nM)
# Procedure, shortened: as §1
# [19] = tested on: RARa homodimer (NR concentration 270 nM)
# Procedure, shortened: as §1
# [20] = tested on: RARb:RXRa (NR concentration 270 nM, RXRa partner concentration 90 nM)
# Procedure, shortened: as §1
Sequence,PBM binding z-score [1],PBM binding z-score [2],PBM binding z-score [3],PBM binding z-score [4],PBM binding z-score [5],PBM binding z-score [6],PBM binding z-score [7],PBM binding z-score [8],PBM binding z-score [9],PBM binding z-score [10],PBM binding z-score [11],PBM binding z-score [12],PBM binding z-score [13],PBM binding z-score [14],PBM binding z-score [15],PBM binding z-score [16],PBM binding z-score [17],PBM binding z-score [18],PBM binding z-score [19],PBM binding z-score [20]
ATCTTTAGGTAAAGTTCAGTGAAAGATCGATAGA,0.994,1.72,1.25,1.18,0.781,1.87,2.25,3.13,1.43,2.95,1.08,1.4,0.514,1.26,0.959,2.02,1.36,1.27,0.483,2.65
CCTGCTAGGTCATTGGTCAGCTAAAGCAGCTCGC,4.06,3.07,0.559,2.13,0.108,3.56,3.71,4.63,1.79,4.05,3.86,3.73,0.135,-0.404,1.24,1.47,0.029,2.07,-0.492,3.97
TCTATTAGTTGGTTAGGGCAACCGAAACAGCGGA,0.675,0.576,0.522,0.534,1.35,0.448,-0.169,1.55,3.59,2.57,1.47,0.862,1.18,0.941,0.798,0.158,0.345,0.342,1.17,0.848
CCTTACGGGCCACTCCAGGTTATAGCATCGGAGT,0.501,3.23,0.439,-0.116,-0.752,-0.00696,0.417,-0.281,-0.409,-0.41,0.503,0.46,-1.12,-0.87,0.232,0.0123,0.0587,0.0279,0.0434,0.496
ACATGTAGGTTAGCTGGGGTCATTCAGACTAGGC,5.12,5.55,2.93,4.9,1.56,4.85,4.21,4.58,1.87,3.39,5.83,4.97,2.39,2.35,6.39,6.77,5.5,6.23,2.18,3.1
ACTATTAGTTGAGACTAGGGCAACCGATAGGTTG,-0.2,-0.21,-0.416,-0.304,0.0178,0.296,0.679,0.33,0.227,-0.101,1.02,2.46,0.767,0.914,-0.0941,-0.323,-0.0618,-0.0584,0.518,0.583
CCTAGTTGGTCGAGGTCACACACGCTATAGGTAC,4.44,4.08,2.35,3.65,0.632,4.31,2.86,3.39,0.788,2.21,1.44,3.16,1.31,-0.295,3.81,5.08,3.73,5.08,1.8,3.63
CCAGACAGGTGAGAAGGTAACCCAGCCTCGATTA,0.179,0.277,-0.0873,0.148,0.023,0.739,0.689,0.473,-0.12,0.118,1.18,0.79,-0.0117,-0.618,0.918,-0.0868,0.187,0.417,0.439,0.682
CCTACTGGTCCAAAGGTCATTGATTCCAATGCTC,4.78,5.17,4.86,5.02,1.52,5.67,9.11,9.11,7.82,9.09,1.53,4.41,0.302,0.567,3.79,5.35,2.05,5.46,1.48,4.42
ATCCCTAGGTAAAGATAGTTCAGTGAATGCAAAT,0.139,4.49,0.337,0.881,0.0793,0.459,0.486,-0.104,-0.14,-0.302,-0.0456,0.0928,0.379,0.507,0.544,1.12,0.666,0.665,1.04,0.863
CGAACGCGGGCATGAGTTGATAGCAAATGCCGAT,-0.653,-0.715,-0.461,-0.883,-1.24,-0.441,0.36,-0.484,-0.861,-0.633,-0.0191,-0.364,-0.145,-0.957,-0.435,-0.69,-0.265,-0.878,-0.807,-0.0245
CTACCAAGCTGAACAAGGTCGTTGATTACTATTC,0.51,0.731,0.686,1.31,-0.0286,0.706,-0.00663,0.00986,-0.206,-0.336,0.107,-0.452,0.163,0.158,0.308,1.39,1.02,1.31,0.561,0.523
CCTGGTAGGTCAATGGTCAGCTAAAGCAGCTCGC,3.32,2.64,0.425,1.98,0.463,3.77,6.52,6.4,4.37,6.53,4.64,5.35,0.462,-0.453,2.06,1.29,0.146,2.11,1.12,3.63
CCTCGGAGGACAACAGGAGGTCAGAGATGCCAGA,1.06,1.85,2.02,1.36,-0.479,2.08,0.895,0.272,-0.499,-0.289,-0.0162,0.314,-0.377,-1.49,1.1,2.04,0.508,2.05,0.885,2.8
TTACCAAGGTGGAGGTCGTTGATCCCTCTGTAGA,1.68,1.96,0.12,1.66,-0.0737,1.7,0.691,2.12,0.972,1.4,-0.0945,0.927,-0.0829,0.467,0.494,1.37,-0.028,1.58,-0.0306,0.92
CCTCACGGGTCAAGGTTATAGCACGGGTGGTACG,5.02,3.42,0.0967,2.74,-0.33,4.38,3.05,3.67,0.731,2.35,0.0332,1.85,0.133,0.0961,2.07,3.03,0.458,3.73,0.228,4.17
GCATATAGGTAATACAAGGAGAAAGTCCGATTGT,0.156,-0.0258,-0.258,-0.357,-0.633,0.37,1.06,0.421,0.217,0.104,3.9,2.35,0.451,1,-0.266,-0.205,0.00189,0.277,0.43,-0.406
AGGCAAAGTTCATCTAGGTAACGTAAGATATGCT,6.62,5.97,4.54,3.71,1.35,4.88,5.55,5.87,2.83,4.72,1.08,3.73,1.34,0.748,3.08,5.33,6.34,3.96,1.67,4.72
TCGTATAGGTAAATGCTAGGTGAAAGTCCGATCT,0.843,0.876,0.236,0.653,0.0986,0.931,0.156,1.84,3.04,2.54,2.09,1.21,0.00787,0.782,0.833,0.373,-0.198,0.889,0.867,0.432
AGAATGAGGTGATACGTAGATCAGGGAAGAAAGT,0.335,-0.0138,-0.435,-0.252,-0.444,1.52,1.16,1.16,0.448,0.958,4.06,2.23,1.58,0.564,0.0718,-0.029,0.133,0.117,-0.0248,0.411
CGTCCAAGGTCAATGCTAGGTCAATGAAAGCATT,6.8,5.82,3.63,4.64,1.53,5.09,4.43,4.97,1.54,3.64,2.82,4.3,0.467,0.337,5.41,5.09,1.55,5.61,1.61,5.25
GGAACGAGGGCATTCGAGTTGATGGCATGGCGAT,1.48,1.27,-0.635,-0.299,-0.896,1.31,0.637,0.324,-0.665,-0.326,3,2.1,-0.485,-0.554,-0.644,3.26,1.55,0.115,-0.893,1.6
TAGCCTAGGTCATTCAGGTGCCAGTATAGAAAGC,4.93,3.74,0.777,2.77,0.913,3.55,1.87,2.27,0.493,1.54,1.57,2.83,0.483,-0.0925,1.13,2.17,0.327,2.34,-0.175,3.6
ACTAGCATGCCAAGGGTCACTCAAGATTAGTCCG,2.51,2.97,0.285,2.95,0.101,4.14,5.14,6.08,3.82,6.39,0.455,2.66,-0.409,0.469,2.73,3.31,-0.0678,4.02,0.721,3.38
GCTTGTAGATCAAGGTTAATAAAGACTAAGCTAA,-0.0696,2.14,-0.45,0.661,-0.608,1,1.29,2.36,0.581,1.78,1.14,0.996,-0.734,0.456,-0.133,0.16,0.327,0.282,0.0284,0.519
GCGACTGGGGCAAAGGAGGTTACCATAAGGTTGG,1.77,1.09,-0.0421,0.882,-0.261,2.06,3.15,3.93,1.89,3.87,4.69,3.76,-0.0461,-0.579,1.05,1.54,-0.167,1.41,-0.0952,1.26
CCAGACAGGTGAAAGGTAACCCAGTCTGGTACGC,0.66,0.713,-0.512,0.445,-0.0532,3.4,5.86,5.65,3.97,5.97,1.94,3.53,-0.215,-0.209,0.618,0.694,-0.254,1.53,0.316,1.27
ATACCAAGGGGATCGTGAGGTCGTTGATACTAAC,0.492,0.487,0.291,1.26,-0.272,0.97,0.267,-0.0276,-0.375,-0.365,-0.449,-0.121,-0.0494,0.0346,-0.227,1.68,0.87,1.52,-0.222,0.379
